Measurements published in article PMC5540273 (PLoS ONE, 2017).

These compounds were tested on PIK3CG. Conditions: concentration: 1 μM,replicates: in singlicate; n = 1.
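Also: KINOMEscan kinase panel screen.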

Row | Compound | %Inh [%]
1 | CSc1nccc(-c2c(-c3ccc(F)cc3)ncn2CCCN2CCOCC2)n1.Cl [SB-217146] | 0
2 | Cc1ccc(C(=O)Nc2ccc(Oc3ccc4nc(NC(=O)C5CC5)cn4c3)c(F)c2)c(=O)n1-c1ccccc1 | 0
3 | CC(C)S(=O)(=O)N1CCN(Cc2ccc3c(c2)nc(NC(=O)c2ccsc2)n3C[C@H](O)c2ccccc2)CC1 [GW635815] | 0
4 | CC(=O)Nc1nc2cnc(Nc3cc(NC(=O)c4cccc(CC(C)(C)C#N)c4)ccc3C)nc2s1 | 8
5 | Cn1ccc2ncnc(Oc3ccc(NC(=O)Nc4cccc(C(F)(F)F)c4)c(Cl)c3)c21 | 0
6 | O=C(Nc1n[nH]c2cc(-c3ccco3)ccc12)C1CC1 [SB-737447] | 0
7 | COc1cccc(OC)c1C(=O)Nc1cccc(-c2nn3ccccc3c2-c2ccnc(Nc3cccc(F)c3)n2)c1 [GSK361065] | 0
8 | CC(C)c1nc(-c2cccc(NS(=O)(=O)c3ccccc3)c2)c(-c2ccnc(Nc3ccc4c(c3)CN(C)CC4)n2)s1 [GSK1649598] | 4
9 | Cn1ccc2ncnc(Oc3ccc(NC(=O)Nc4cncc(C(F)(F)F)c4)c(Cl)c3)c21 | 0
10 | FC(F)(F)c1cc(Br)cc(Nc2nccc(-c3cnn4ncccc34)n2)c1 [GW810578] | 10
11 | CN(c1ccc2c(c1)nc(NCc1ccc(F)cc1)n2C)c1ccnc(Nc2ccc(CS(C)(=O)=O)cc2)n1.Cl [GW813244] | 0
12 | Cc1ccn2nc(-c3ccc(F)cc3)c(-c3ccncc3)c2c1.Cl [GW457859] | 1
